Data from PubChem BioAssay (NCI).
This is part of a sample that, as a whole, favours compounds with a hit. Of some 79,000 tested, about 15% had one in any assay. A number with no mark means an inactive call. Activity calls are given as the source filed them. No stated cut-off is given here; in the data, active means growth inhibition above about 70%; inactive means the rest.

What was measured:
[1] = NCI Yeast Anticancer Drug Screen. Data for the rad50 strain (AID 155);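 further: 0% = growth of vehicle-only cultures of the same strain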; conditions: S. cerevisiae rad50 strain growth inhibition, active compounds read high
Summary of the method: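 Compounds were tested on a yeast strain with an engineered DNA damage repair alteration; the reported value is growth inhibition normalised to vehicle treatment.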

[2] = NCI Yeast Anticancer Drug Screen. Data for the mec2-1 strain (AID 157); conditions: S. cerevisiae mec2-1 strain, active compounds read high
Summary of the method: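 Vehicle-treated cultures served as reference for growth inhibition of compound-exposed mec2-1 yeast.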

[3] = NCI Yeast Anticancer Drug Screen. Data for the sgs1 mgt1 strain (AID 161);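 further: 0% = growth of cultures given vehicle only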; conditions: S. cerevisiae sgs1 mgt1 strain, active compounds read high
Summary of the method: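 Mutant yeast exposed to compound; growth scored against vehicle-only wells.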

[4] = NCI Yeast Anticancer Drug Screen. Data for the cln2 rad14 strain (AID 165);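 further: 0% = growth equal to vehicle treated cultures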; conditions: S. cerevisiae cln2 rad14 strain, active compounds read high
Summary of the method: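 Each compound was tested on cln2 rad14 yeast. Inhibition of growth was calculated against vehicle-exposed controls.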

[5] = NCI Yeast Anticancer Drug Screen. Data for the bub3 strain (AID 167); conditions: S. cerevisiae bub3 mutant strain, active compounds read high
Summary of the method: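 Growth of a checkpoint-deficient yeast mutant is measured after compound exposure. Values represent inhibition relative to vehicle.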

[6] = NCI Yeast Anticancer Drug Screen. Data for the mlh1 rad18 strain (AID 175); conditions: S. cerevisiae mlh1 rad18 strain growth inhibition, active compounds read high
Summary of the method: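 Vehicle-treated cultures served as the reference for growth inhibition in a yeast strain carrying DNA damage repair alterations exposed to each compound.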

[7] = at 5.0 µM (retest, dose inferred, filed as 0.5)
[8] = at 50.0 µM (retest, dose inferred, filed as 5.0)

SMILES	growth inhibition [1, 7]	growth inhibition [1, 8]	growth inhibition ([1]; at 50.0 µM)	growth inhibition [2, 7]	growth inhibition [2, 8]	growth inhibition ([2]; at 50.0 µM)	growth inhibition [3, 7]	growth inhibition [3, 8]	growth inhibition ([3]; at 50.0 µM)	growth inhibition [4, 7]	growth inhibition [4, 8]	growth inhibition ([4]; at 50.0 µM)	growth inhibition [5, 7]	growth inhibition [5, 8]	growth inhibition ([5]; at 50.0 µM)	growth inhibition [6, 7]	growth inhibition [6, 8]	growth inhibition ([6]; at 50.0 µM)
COC12C(COC(N)=O)C3=C(C(=O)C(C)=C(N)C3=O)N1CC1C2N1C(=O)c1ccc(Cl)cc1 (centres undefined)	12%	57%	43.3%	15%	75% (active)	50.1%	20%	81% (active)	65.5%	3%	72% (active)	46.4%	3%	50%	43.4%	25%	86% (active)	71.1% (active)
CN(C)c1ccc2c(c1)N(C)c1ccccc1C2(Cl)c1ccccc1 (centres undefined)	96% (active)	99% (active)	99.2% (active)	99% (active)	100% (active)	99.5% (active)	90% (active)	99% (active)	99.3% (active)	70% (active)	98% (active)	99.2% (active)	89% (active)	99% (active)	99.3% (active)	95% (active)	99% (active)	99.4% (active)
Cn1nc(N)c2cccnc21	3%	19%	-1.25%	-5%	3%	1.7%	-1%	6%	14.3%	3%	1%	45.1%	2%	2%	-6.1%	1%	10%	0.35%
O=C1OCCN1/N=C/c1ccc([N+](=O)[O-])o1	14%	54%	81.2% (active)	7%	30%	54.1%	9%	62%	87.7% (active)	-2%	27%	50.1%	7%	39%	40.8%	30%	72% (active)	88.5% (active)
O=C1CSC(=S)N1c1ccc(I)cc1	1%	34%	99% (active)	-2%	11%	99% (active)	2%	59%	99.2% (active)	-2%	-8%	83.8% (active)	-6%	26%	99% (active)	0%	75% (active)	98.7% (active)
CCCCCCCCCCCCCCCc1nc(SCC(=O)O)n[nH]1	2%	58%	54.8%	0%	52%	55.9%	18%	54%	74.2% (active)	3%	40%	80.5% (active)	-1%	67%	37.1%	9%	71% (active)	89.5% (active)
CC#CC(=O)Nc1ccccc1CC(c1c[nH]c2ccccc12)c1c[nH]c2ccccc12	50%	50%	75.4% (active)	31%	31%	55.1%	40%	40%	67.5%	19%	19%	67.7%	32%	32%	60.8%	35%	35%	53.8%
COc1ccc(C(c2ccc(C(C)C)cc(OC)c2=O)c2ccc(C(C)C)cc(OC)c2=O)cc1	7%	54%	22.4%	-1%	39%	42.2%	6%	61%	13.2%	-2%	37%	10.2%	0%	16%	9%	-4%	41%	29.2%
